High-throughput results: PubChem BioAssay, National Center for Advancing Translational Sciences (NCATS)
An excerpt weighted towards active compounds, which were near 21% of everything screened.
Pf growth 48h = inhibits P. falciparum growth in the first generation, 48 h | P. falciparum luciferase growth in erythrocytes, 48 h | Potency, µM (top dose mostly 28.7 µM), without a hit: at the highest dose activity change, negative = inhibition, most hits filed as inhibitors | 310,000 tested, 5.9% active; further: potency means the concentration at half of the fitted maximal effect; on the % scale 0 is the no-effect control and ±100 the full control effect
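Luciferase-expressing parasites in RBCs, 2% Hct / 0.1% parasitemia final; RPMI 1640 + 0.5% Albumax; 37 C, 5% CO2, one generation; luminescence read-out, lower signal = inhibition.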
Pf growth 96h = P. falciparum growth inhibition at 96 hour, primary screen for plastid delayed-death inhibitors. P. falciparum luciferase reporter growth, 96 h. Potency, µM (highest dose often 28.7 µM), inactives show top-dose activity change, negative = inhibition, hits mostly inhibitors. 320,000 tested, 6.9% active; further: potency means the concentration at half of the fitted maximal effect; on the % scale 0 is the no-effect control and ±100 the full control effect
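Infected RBCs, 2% Hct / 0.05% parasitemia final; luciferase-reporter P. falciparum; cpd 96 h, 37 C, 5% CO2; luciferase detection reagent; luminescence.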
Shiga inhibitor = inhibitors of Shiga toxin in Vero cells; Vero cells, Shiga toxin protein synthesis inhibition reporter; 290,000 tested, 9.2% active; inhibition, % at 38.7 µM; AID 2315; in the data active means inhibition mostly above about 28%, no sharp cut-off; inactive means mostly below about 43%; further: 0% is about no effect
HCV inh = inhibitors of hepatitis C virus infection; Huh7.5.1 HCVcc-Cre infection, luciferase reporter, 44 h; Potency, µM (highest dose often 41.8 µM), inactives show at the highest dose activity change, negative = inhibition, usual class: inhibitors; 340,000 tested, 3.4% active; further: potency means the concentration at half of the fitted maximal effect; on the % scale 0 is the no-effect control and ±100 the full control effect
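After 44 h co-culture of compound, cells and HCVcc-Cre (~0.5 moi), substrate is added for 15 min at room temperature and luciferase measured over 15 sec. Cells were seeded at 1,000/well and pre-cultured 4 h.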
HCMV inh = human cytomegalovirus inhibition; HFF cells, HCMV-luciferase reporter, 72 h; stronger effect = lower value; activity change, negative = inhibition, % at 57.5 µM; 410,000 tested, 4.5% active; AID 1259415; in the data active means activity change below about -60%; inconclusive means no clear call, values can overlap the other calls; inactive means above about -39%; further: on the % scale 0 is the no-effect control and ±100 the full control effect
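Cell-based, HFFs, 1000 cells/well, 16 h 37C; cpds in DMSO + HCMV-luc, MOI 1 PFU/cell; 72 h 37C; OneGlo luminescence after 5 min RT; norm. to buffer vs Salinomycin 10uM.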
Cycloheximide cs = counter-screen for Shiga toxin inhibitors: cycloheximide protein synthesis inhibition; cell reporter, cycloheximide protein synthesis inhibition counterscreen; max response, %; 300,000 tested, 12% active; AID 2314; in the data active means max response mostly above about 13%, no sharp cut-off; inactive means mostly below about 14%; further: read at 38.3 µM for the half of the compounds with a filed dose; 0% is about no effect
Starred values were filed as active, the others as inactive; i = inactive; u = inconclusive; x = not tested or not shown; [ ] = another dose, or the depositor's remark. Unless noted, the call rests on the fitted dose curve; in most records, active means well fitted inhibition curve with a large enough effect; inconclusive means small, poorly fitted or top-dose-only effect, or another doubt; inactive means no such curve, though single readings can be large or run the other way.

SMILES | Pf growth 48h | Pf growth 96h | Shiga inhibitor | HCV inh | HCMV inh | Cycloheximide cs
S=c1[nH]nc(Cc2ccc(Br)cc2)n1/N=C/c1ccc(Cl)cc1 | u | u | 9.7 | 9.6% | -66.7* | -3.3
CC(=O)CSc1ccc(-c2nc3ccccc3[nH]2)cn1 | 74.6% | 8.28µM* | x | u | -22.9 | 15.7*
COc1cc2c(cc1OC)[C@@H]1O[C@](CCCCN3C(=O)c4ccccc4C3=O)(C2)Oc2cc(C)n(-c3ccccc3)c(=O)c21 | 1.07µM* | u | i | x | x | 2.0
Cc1c(C(=O)Nc2ccc(F)cc2)sc2nc[nH]c(=O)c12 | x | x | x | x | 66.8 | x
O=C(Nc1ccccc1)Nc1cccc(Cl)c1 | x | u | 106.9* | u | -19.6 | 55.6*
COc1ccc(C(=O)Nc2ccc(C(=O)Nc3cccnc3)cc2)cc1 | 58.9% | -5.6% | x | -20.8% | -14.6 | -1.5
CCC(C)(NC=O)C(=O)Nc1c(C)cccc1C (configuration not stated) | 11.0% | -3.5% | -8.9 | 0.5% | -0.6 | -1.9
CCOC(=O)C1=CCN(S(=O)(=O)c2ccc(F)cc2)C1c1cccc(F)c1 (configuration not stated) | x | x | x | x | -31.5 | x
N#Cc1cc2c(nc1SCC(=O)Nc1ccc(Cl)c(C(F)(F)F)c1)C1CCN2CC1 | x | x | x | x | -68.4* | x
COc1cc(OC)cc(C(=O)NCCNc2nc3cc(C)cc(C)c3cc2C#N)c1 | u | 1.2% | x | u | -2.5 | -1.8
CC(=O)Nc1nc(C)c(-c2nc3ccc([N+](=O)[O-])cc3[nH]2)s1 | 13.6% | -28.5% | 36.6 | 5.9% | 26.7 | 16.8*
O=C(Nc1ccc2c(c1)OCO2)Nc1ccc(Br)cn1 | 146.9% | x | 82.6* | 10.4% | 8.8 | 37.4*
COC(=O)c1ccc(C2c3c(oc4cc(C)c(C)cc4c3=O)C(=O)N2CCCN(C)C)cc1 (configuration not stated) | 5.22µM* | 32.1% | 7.9 | x | x | -1.2
O=C(N/N=C/c1ccccc1)c1ccc(N2CCOCC2)c([N+](=O)[O-])c1 | -10.6% | 2.6% | -0.9 | 19.6% | 13.5 | 3.3
S=C(Nc1ccccc1)Nc1nc2ccccc2n1CCOc1ccc(Cl)cc1 | 7.38µM* | 11.7µM* | 25.8 | 10µM* | 60.7 | 9.0
Cc1ccccc1N1C(=O)CC1(C#N)c1ccc(OCc2ccccc2)cc1 (configuration not stated) | u | u | 10.2 | -28.9% | -84.8* | 0.7
O=C(C1CCN(c2ccc(N3CCOCC3)nn2)CC1)N1CCN(c2ccc(F)cc2)CC1 | -22.6% | u | 71.3* | u | x | 9.0
CC(C)CCCN1C(Nc2ccccc2)=NC[C@@H]1C | 4.0% | 2.1% | -7.7 | 12.6% | -30.3 | -0.5
COc1cc2c(C#N)c(N3CCN(C)CC3)nc(N)c2c(N)n1 | 15.2% | x | -8.9 | u | 14.1 | 1.6
O=C(NN=Cc1ccc(N2CCOCC2)s1)c1ccc([N+](=O)[O-])cc1 | x | x | x | 22.4µM* | 2.7 | x
CCOc1ccc(NC(=O)COC(=O)COc2cccc3c2OC(C)(C)C3)cc1 | u | u | -1.4 | 31.0% | -19.1 | 1.2
O=C(NCC(c1ccc(F)cc1)N1CCOCC1)c1ccc(Br)o1 (configuration not stated) | -11.7% | u | -5.6 | 13.1% | 22.0 | -6.9
Nc1cnnc(N/N=C\c2ccccc2)c1Cl | x | x | x | 0.1% | 23.6 | x
CCc1cccc(C)c1NC(=O)CSc1nnc(C)o1 | 3.8% | 199.3% | -28.9 | 9.1% | 8.1 | 12.4
Cc1cc(/C=C2/SC(=S)N(c3cccc(C(F)(F)F)c3)C2=O)c(C)n1-c1cccnc1 | x | x | x | 1.58µM* | x | x
COc1ccc(NC(=O)Cn2c(=O)n(Cc3nc(C)no3)c(=O)c3cc4c(cc32)OCO4)cc1OC | x | x | x | x | 8.3 | x
O=C(NC(=S)N1CCN(C/C=C/c2ccccc2)CC1)c1cccnc1 | 9.28µM* | 3.29µM* | 23.9 | -0.1% | -10.3 | -1.7
Cc1cc2oc(=O)cc(CN3CCCCC3)c2cc1Cl | x | x | x | x | -15.8 | x
COC(=O)c1cc(NC(C)=O)ccc1N1CCOCC1 | 24.0% | 439.3% | -12.3 | 2.3% | 8.5 | -7.0
